Source: PubChem BioAssay (Tox21)
Inconclusive results are not listed. Where a call stands in place of a potency, no number is given. The source holds several records for some structures; these can differ, active in one and inactive in another. The source made the active and inactive calls. Unless noted, calls follow the shape of the full dose curve.

Legend:
[1] = Nuclear factor erythroid 2-related factor 2/antioxidant responsive element (Nrf2/ARE) small molecule agonists: qHTS cell viability counter screen in human keratinocytes (AID 1919968; active = well fitted curve in the direction sought with a large enough effect in the repeat runs; an effect the other way counts as inactive or inconclusive; also: nearly all actives have a fitted effect of over 55% in size)
In short: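 HaCaT ARE reporter line, 1,500 cells/well; 5 h settle, 37 C/5% CO2; cpd in DMSO pinned; 23 h exposure; CellTiter-Fluor, 1 h; fluorescence.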

[2] = Nuclear factor erythroid 2-related factor 2/antioxidant responsive element (Nrf2/ARE) small molecule agonists: luciferase reporter gene qHTS assay in human keratinocytes (AID 1919969); also: nearly all actives have a fitted effect of over 35% in size; also: potency is read from the fitted curve at half-maximal effect
[3] = biological target: Gonadotropin-releasing hormone receptor (Homo sapiens) (UniProt P30968); test: Human gonadotropin-releasing hormone receptor (GnRHR) small molecule agonists, calcium flux assay in GnRHR-HEK293 cells (AID 1920063); also: nearly all actives have a fitted effect of over 35% in size
Sequence of Gonadotropin-releasing hormone receptor (Homo sapiens) (P30968 whole entry, looked up): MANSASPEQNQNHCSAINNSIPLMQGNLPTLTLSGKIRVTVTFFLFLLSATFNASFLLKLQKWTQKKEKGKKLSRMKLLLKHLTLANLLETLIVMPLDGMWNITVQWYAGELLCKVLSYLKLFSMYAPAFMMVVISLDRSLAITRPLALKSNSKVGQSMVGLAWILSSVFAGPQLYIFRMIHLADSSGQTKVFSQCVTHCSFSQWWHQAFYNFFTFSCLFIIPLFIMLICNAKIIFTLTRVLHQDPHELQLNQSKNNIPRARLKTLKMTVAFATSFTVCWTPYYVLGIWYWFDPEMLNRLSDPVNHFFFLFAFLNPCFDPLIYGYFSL
In short: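 GnRHR-HEK293, 1500 cells/well, 18 h 37 C/5% CO2; Ca dye 1 h 37 C; cpd pinned (DMSO), agonist mode; kinetic FL 480/540, 3 min, 1 s reads; 15 conc, n=3.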

[4] = biological target: KiSS-1 receptor (Homo sapiens) (UniProt Q969F8); test: Human kisspeptin (KISS1R) small molecule agonists, calcium flux assay in KISS1R-HEK293 cells (AID 1920064; active = well fitted curve in the direction sought with a large enough effect in the repeat runs; an effect the other way counts as inactive or inconclusive)
Sequence of KiSS-1 receptor (Homo sapiens) (Q969F8 whole entry, looked up): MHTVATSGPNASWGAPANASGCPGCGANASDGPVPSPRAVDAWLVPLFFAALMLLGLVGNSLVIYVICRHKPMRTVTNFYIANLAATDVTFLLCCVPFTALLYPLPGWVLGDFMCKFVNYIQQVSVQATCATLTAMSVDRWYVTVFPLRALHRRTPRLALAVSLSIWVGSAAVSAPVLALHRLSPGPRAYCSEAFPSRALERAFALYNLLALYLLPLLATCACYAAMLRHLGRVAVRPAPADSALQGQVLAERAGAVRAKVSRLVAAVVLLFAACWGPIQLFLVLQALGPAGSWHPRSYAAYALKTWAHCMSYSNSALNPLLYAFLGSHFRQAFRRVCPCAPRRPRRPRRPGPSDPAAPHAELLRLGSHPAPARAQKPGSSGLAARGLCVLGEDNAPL
In short: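 Stable human KISS1R HEK293 line; 18 h plating, 37 C/5% CO2; calcium dye 1 h 37 C; compound pin transfer; kinetic fluorescence Ex/Em 480/540, 3 min.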

[5] = G protein-coupled receptor (GPCR) small molecule agonists, calcium flux assay: HEK293 wild type cell line counter screen (AID 1920065)
In short: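 Kinetic fluorescence at Ex/Em 480/540, recorded every second over 3 min, served as the read-out after compound addition. Each compound was tested at 15 concentrations in triplicate on cells pre-loaded with calcium dye for 1 h.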

[6] = p53 small molecule agonists, cell-based qHTS assay with human liver microsomes (AID 1963577);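 also: p53 response element beta-lactamase reporter cells with liver microsomes plus NADPH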
In short: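 HLM-supplemented p53RE-bla reporter assay: 16 h compound exposure at 37 C, microsomes and NADPH each 0.5 mg/mL final, read by fluorescence intensity.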

[7] = p53 small molecule agonists, cell-based qHTS assay with rat liver microsomes (AID 1963578)
In short: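 Quantitative HTS of the Tox21 10K library: p53RE-bla cells, rat liver microsomes plus NADPH at 0.5 mg/mL final each, 16 h at 37 C, beta-lactamase fluorescence detection.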

[8] = p53 small molecule agonists, cell-based qHTS assay with human liver microsomes: qHTS cell viability counter screen (AID 1963579); also: nearly all actives have a fitted effect of over 45% in size; also: potency is read from the fitted curve at half-maximal effect
In short: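 Viability of p53RE-bla cells is measured as CellTiter-Glo luminescence following a 16 h, 37 C incubation with compound, liver microsomes from human donors and NADPH.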

[9] = p53 small molecule agonists, cell-based qHTS assay with rat liver microsomes: qHTS cell viability counter screen (AID 1963580); also: nearly all actives have a fitted effect of over 45% in size
In short: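 p53RE-bla HCT-116 cells (4,000/well) rested 5 h at 37 C, then given Tox21 compounds in DMSO with rat liver microsomes (0.5 mg/mL final) plus NADPH (0.5 mg/mL final) for 16 h at 37 C. Viability read by CellTiter-Glo luminescence after 30 min at room temperature.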

[10] = p53 small molecule agonists, cell-based qHTS assay (AID 1963582; active = well fitted activation curve with a large enough effect in the signal ratio in the repeat runs, not every such curve was filed as active; the % refers to the signal ratio)
In short: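 Reporter line: p53RE-bla. Pre-incubation 5 h, 37 C, 5% CO2; compound (DMSO, pin tool) 16 h, 37 C; B/G FRET substrate 2 h RT; fluorescence intensity read.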

[11] = biological target: 5-hydroxytryptamine receptor 2A (Homo sapiens) (UniProt P28223); test: 5-hydroxytryptamine receptor 2A (HTR2A) small molecule antagonists, cell-based qHTS assay (AID 1963586); also: nearly all actives have a fitted effect of over 45% in size
Sequence of 5-hydroxytryptamine receptor 2A (Homo sapiens) (P28223 whole entry, looked up): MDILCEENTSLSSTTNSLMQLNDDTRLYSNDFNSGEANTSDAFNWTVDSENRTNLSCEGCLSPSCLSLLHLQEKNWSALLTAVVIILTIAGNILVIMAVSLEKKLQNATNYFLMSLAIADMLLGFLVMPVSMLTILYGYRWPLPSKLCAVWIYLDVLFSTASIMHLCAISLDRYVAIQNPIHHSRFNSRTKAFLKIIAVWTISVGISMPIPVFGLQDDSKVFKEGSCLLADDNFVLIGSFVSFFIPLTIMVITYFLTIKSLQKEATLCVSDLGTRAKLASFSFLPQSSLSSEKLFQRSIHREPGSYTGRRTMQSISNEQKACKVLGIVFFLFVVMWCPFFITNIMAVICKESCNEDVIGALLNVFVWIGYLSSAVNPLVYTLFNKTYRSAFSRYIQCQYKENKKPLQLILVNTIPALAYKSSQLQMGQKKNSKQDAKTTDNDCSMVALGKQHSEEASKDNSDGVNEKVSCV
In short: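 Antagonist-mode intracellular calcium assay: DOI (4 nM) added after 5 min compound pre-incubation at room temperature to dye-loaded HTR2A-CHO cells. Fluorescence followed for 3 min, sampled every second.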

[12] = biological target: 5-hydroxytryptamine receptor 2A (Homo sapiens) (UniProt P28223); test: 5-hydroxytryptamine receptor 2A (HTR2A) small molecule agonists, cell-based qHTS assay (AID 1963587); also: nearly all actives have a fitted effect of over 30% in size
In short: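 HTR2A-CHO cells, plated 18 h at 37 C/5% CO2, dye-loaded 1 h at 37 C; compounds in DMSO added by pin tool (agonist mode). Intracellular calcium flux read as kinetic fluorescence on FDSS over 2 min at 1 s intervals.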

[13] = biological target: Muscarinic acetylcholine receptor M1 (Homo sapiens) (UniProt P11229); test: Cholinergic receptor muscarinic 1 (CHRM1) small molecule antagonists, cell-based qHTS assay (AID 1963588); also: nearly all actives have a fitted effect of over 40% in size
Sequence of Muscarinic acetylcholine receptor M1 (Homo sapiens) (P11229 whole entry, looked up): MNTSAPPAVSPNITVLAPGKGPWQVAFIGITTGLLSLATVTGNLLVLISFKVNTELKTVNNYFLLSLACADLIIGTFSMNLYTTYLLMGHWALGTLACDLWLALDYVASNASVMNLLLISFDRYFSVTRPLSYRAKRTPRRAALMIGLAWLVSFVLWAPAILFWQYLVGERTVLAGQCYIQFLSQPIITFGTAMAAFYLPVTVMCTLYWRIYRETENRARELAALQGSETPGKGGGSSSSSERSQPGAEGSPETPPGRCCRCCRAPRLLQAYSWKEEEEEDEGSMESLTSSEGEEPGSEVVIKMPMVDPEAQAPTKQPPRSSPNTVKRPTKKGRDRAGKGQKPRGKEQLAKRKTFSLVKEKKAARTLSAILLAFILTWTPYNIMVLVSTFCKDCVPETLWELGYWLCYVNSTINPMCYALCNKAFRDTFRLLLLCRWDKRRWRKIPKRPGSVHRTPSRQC
In short: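 CHRM1-CHO calcium-flux assay, antagonist mode. Cells were seeded 18 h, dye-loaded 1 h at 37 C and given compound for 5 min at RT, then acetylcholine was added at 50nM. FDSS fluorescence was read 3 min; 15 concentrations, three runs.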

[14] = cAMP Responsive Elements (CRE) small molecule agonists, cell-based qHTS assay (AID 1963590)
In short: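 HEK 293T CRE-bla, 2,000 cells/well, 18 h preincubation 37 C/5% CO2; cpds (DMSO) pinned, 3 h; LiveBLAzer B/G FRET substrate, 2 h RT.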

[15] = cAMP Responsive Elements (CRE) small molecule antagonists, cell-based qHTS assay (AID 1963591; active = well fitted inhibition curve with a large enough effect in the signal ratio in the repeat runs, not every such curve was filed as active; the % refers to the signal ratio)
In short: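 Beta-lactamase reporter read by FRET substrate (LiveBLAzer B/G) after 2 h at room temperature. CRE-bla HEK293T cells had received compound plus 0.25 uM (final) NKH477 for 3 h at 37 °C.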

[16] = biological target: Beta-2 adrenergic receptor (Homo sapiens) (UniProt P07550); test: Adrenergic beta2 receptor (ADRB2) small molecule antagonists, cell-based qHTS assay (AID 1963592); also: series mostly up to about 92 µM; nearly all actives have a fitted effect of over 50% in size
Sequence of Beta-2 adrenergic receptor (Homo sapiens) (P07550 whole entry, looked up): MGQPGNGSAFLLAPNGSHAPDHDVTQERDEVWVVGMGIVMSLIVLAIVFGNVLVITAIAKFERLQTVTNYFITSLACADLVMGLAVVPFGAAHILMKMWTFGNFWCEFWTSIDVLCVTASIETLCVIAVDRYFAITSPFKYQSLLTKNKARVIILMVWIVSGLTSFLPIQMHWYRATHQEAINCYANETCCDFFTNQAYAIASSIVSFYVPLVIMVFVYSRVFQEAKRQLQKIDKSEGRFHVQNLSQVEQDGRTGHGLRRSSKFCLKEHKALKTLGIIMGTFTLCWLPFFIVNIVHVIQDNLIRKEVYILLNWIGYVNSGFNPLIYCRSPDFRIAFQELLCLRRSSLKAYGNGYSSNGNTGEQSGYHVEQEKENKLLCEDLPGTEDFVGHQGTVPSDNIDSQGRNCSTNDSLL
In short: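 Cells (CHO, stable ADRB2 overexpression) incubated 18-20hr at 37C; compounds added from DMSO; agonist mix (1nM isoproterenol, 100uM IBMX, 25uM Ro-20-1724) added; 0.5hr RT; d2-cAMP and anti-cAMP-cryptate added; 1hr RT; 665/615 nm read.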

[17] = biological target: D(2) dopamine receptor (Homo sapiens) (UniProt P14416); test: Dopamine D2 receptor (DRD2) small molecule agonists, cell-based qHTS assay (AID 1963594); also: nearly all actives have a fitted effect of over 35% in size
Sequence of D(2) dopamine receptor (Homo sapiens) (P14416 whole entry, looked up): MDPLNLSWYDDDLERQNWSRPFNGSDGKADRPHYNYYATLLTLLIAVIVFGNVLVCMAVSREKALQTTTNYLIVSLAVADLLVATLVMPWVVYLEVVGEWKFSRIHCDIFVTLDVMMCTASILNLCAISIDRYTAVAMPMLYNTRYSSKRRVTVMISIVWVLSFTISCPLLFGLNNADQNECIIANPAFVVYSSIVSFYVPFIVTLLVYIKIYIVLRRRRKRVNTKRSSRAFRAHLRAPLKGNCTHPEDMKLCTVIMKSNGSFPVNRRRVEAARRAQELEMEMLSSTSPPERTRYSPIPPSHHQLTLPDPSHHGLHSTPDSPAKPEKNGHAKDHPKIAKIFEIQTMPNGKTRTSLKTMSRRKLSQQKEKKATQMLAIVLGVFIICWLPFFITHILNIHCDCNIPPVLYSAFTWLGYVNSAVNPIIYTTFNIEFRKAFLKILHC
In short: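 HEK293 cells stably expressing DRD2 were cultured 24 h at 37 C, then given Ro20-1724 (0.1 mM final) and compounds for 10 min at room temperature. NKH477 (200nM) was then added for 30 min. cAMP was read by HTRF.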

[18] = biological target: D(2) dopamine receptor (Homo sapiens) (UniProt P14416); test: Dopamine D2 receptor (DRD2) small molecule antagonists, cell-based qHTS assay (AID 1963595; active = well fitted inhibition curve with a large enough effect in the signal ratio in the repeat runs, with a control signal flat; the % refers to the signal ratio)
In short: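 HEK293 cells stably expressing DRD2 were preincubated with 0.1 mM Ro20-1724, then with compound for 10 min at room temperature. Cells were stimulated with 200 nM NKH477 plus 12 nM quinpirole for 30 min, and cAMP was read by HTRF.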

[19] = p53 small molecule agonists, cell-based qHTS assay: qHTS cell viability counter screen (AID 1963581); also: nearly all actives have a fitted effect of over 45% in size
In short: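 HCT-116 p53RE-bla cells, 4,000/well, plated 5 h before compound pin transfer; 16 h at 37 C; bla substrate 2 h RT; then CellTiter-Glo, 30 min RT, luminescence.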

[20] = biological target: Muscarinic acetylcholine receptor M1 (Homo sapiens) (UniProt P11229); test: Cholinergic receptor muscarinic 1 (CHRM1) small molecule agonists, cell-based qHTS assay (AID 1963589); also: nearly all actives have a fitted effect of over 35% in size
In short: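 Human M1 in stable CHO line; 18 h plating, 1 h dye load 37 C; cpd added (agonist mode); Ca2+ fluorescence kinetic read, 1 s intervals; 15 conc, 3 runs.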

Structure (SMILES) | Potency [1] | Potency [2] | Potency [3] | Potency [4] | Potency [5] | Potency [6] | Potency [7] | Potency [8] | Potency [9] | Potency [10] | Potency [11] | Potency [12] | Potency [13] | Potency [14] | Potency [15] | Potency [16] | Potency [17] | Potency [18] | Potency [19] | Potency [20]
CCOC(=O)C1OC1(C)c1ccccc1 (stereo not given) | inactive | inactive | inactive | inactive | inactive | inactive | inactive | inactive | inactive | inactive | inactive | inactive | inactive | inactive | inactive | inactive | inactive | inactive | – | –
N#Cc1cc(Br)c(O)c(Br)c1 | inactive | inactive | inactive | inactive | inactive | inactive | inactive | inactive | inactive | – | inactive | inactive | – | – | inactive | inactive | inactive | inactive | inactive | inactive
C/C=C/c1ccc2c(c1)OCO2 | inactive | inactive | inactive | inactive | inactive | inactive | inactive | inactive | inactive | – | – | – | – | inactive | – | inactive | – | inactive | inactive | –
c1ccc2c(c1)Nc1ccccc1S2 | inactive | 61.1 µM (active) and inactive | inactive | inactive | inactive | inactive | inactive | inactive | inactive | inactive | – | – | – | inactive | inactive | inactive | inactive | inactive | – | –
CCCCCCI | inactive | inactive | inactive | inactive | inactive | inactive | inactive | inactive | inactive | inactive | inactive | inactive | inactive | inactive | inactive | inactive | inactive | inactive | – | inactive
NNC(=O)c1ccccc1 | inactive | 56 µM (active) | inactive | inactive | inactive | inactive | inactive | 41.9 µM (active) | inactive | inactive | inactive | inactive | inactive | inactive | inactive | inactive | inactive | inactive | – | inactive
C=C(C)C(=O)OCC1CO1 (stereo not given) | inactive | inactive | inactive | inactive | inactive | inactive | inactive | inactive | inactive | inactive | inactive | inactive | inactive | inactive | inactive | inactive | inactive | inactive | – | inactive
